# Laboratory results published in PubChem BioAssay (NCI).
# The panel holds about 79,000 compounds, 15% with a hit somewhere; the sample as a whole holds those more often. A number with no mark means an inactive call. The source made the active and inactive calls. Cut-off read from the data, not from the text of the source: active = growth inhibition above about 70%; inactive = the rest.
# Experiment: NCI Yeast Anticancer Drug Screen. Data for the bub3 strain (AID 167)
# Settings: S. cerevisiae bub3 mutant strain, at 50.0 µM (retest, dose inferred, filed as 5.0), hits give high values
# Summary of the method: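 Whole-cell yeast assay. The mutant strain was incubated with compounds, and growth inhibition was determined by comparison with vehicle-treated cells.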
row,Structure (SMILES),growth inhibition
1,c1ccc2nc3ccccc3nc2c1,45%
2,O=C(NCCCl)Nc1c2ccccc2nc2ccccc12,19%
3,CC1=C2CCC3C(CCC4(C)C(C(C)CCCC(C)C)CCC34)C2(C)CCC1=O (stereo not drawn),5%
4,Cc1cccc(Cl)c1NC(=O)/C=C/c1ccccc1,39%
5,O=C1/C(=C/c2ccc(Cl)cc2)CSC/C1=C\c1ccc(Cl)cc1,62%
6,CCOC(=O)c1c(N)sc2c1CCCCC2,-42%
7,CC(C)NC(=O)O/N=C1\CCC2[C@@H]3CC=C4C[C@@H](OC(=O)NC(C)C)CC[C@]4(C)C3CC[C@]12C (stereo partly drawn),72% (active)
8,COc1ccc2c(c1)c(=O)c1c(NCCN(C)C)ccc3nnn2c31,43%
9,CCCC(=O)N(C(=O)CCC)C1=C(Cl)C(=O)c2ccccc2C1=O,98% (active)
10,CN(C)C1C=CCC(c2ccccc2)C1[N+](=O)[O-] (stereo not drawn),79% (active)
11,CC(=O)NC1C(=O)CC(c2ccccc2)N(C)C1c1ccccc1 (stereo not drawn),3%
12,CCCCC#CCCOC(=O)C#CCCCC,12%
13,CC1C[C@]2(C)C(=S)Nc3ccccc3[C@@H]2Nc2ccccc21 (stereo partly drawn),82% (active)
14,O=[N+]([O-])/C=C/c1c[nH]c2c1ccc1ccccc12,95% (active)
15,CCC[CH2][Sn]([S][Sn]([CH2]CCC)([c]1ccccc1)[c]1ccccc1)([c]1ccccc1)[c]1ccccc1,87% (active)
16,CCN(CC)CCCCNc1ccc(Cl)cc1,10%
17,C[n+]1c(/C=C\c2ccccc2)sc2ccccc21,86% (active)
18,Cc1nnc2nc3c(nn12)c1ccccc1n3C,-57%
19,CS(=O)c1cc(=O)c2ccccc2s1 (stereo not drawn),95% (active)
20,COC(=O)C1=C(C)NC(C)=C(C(=O)OC)C1c1ccc(NCc2ccccc2)c([N+](=O)[O-])c1,68%

row,Structure (SMILES),growth inhibition
1,C/C(=N/NC(=S)Nc1ccccc1Cl)c1ccccn1,17%
2,Nc1ccccc1Sc1ccc(C(F)(F)F)cc1[N+](=O)[O-],26%
3,COc1ccc2nc(-c3ccc(Cl)cc3)[nH]c2c1,90% (active)
4,Cc1c(C)c(C)c(C(=O)c2ccccc2C(=O)NCCSC(C)(C)C)c(C)c1C,33%
5,COC(=O)C(=O)C(C(=O)Nc1cccc(C)c1C)C1Sc2ccccc2NC1=O (stereo not drawn),65%
6,Cc1nc2c(O)c3c(c(O)c2nc1C)C1C=CC3CC1,91% (active)
7,C[C@]12CCC(=O)C=C1CC[C@@H]1[C@@H]2[C@@H](O)C[C@@]2(C)[C@H]1CC[C@]2(O)C(=O)COC(=O)CCC1CCCC1,95% (active)
8,CC(=O)OCCc1ccc(CCc2ccccc2)cc1,45%
9,COc1cc2c(cc1OC)C(=O)C(C)(c1ccccc1)NC2 (stereo not drawn),31%
10,CCCCCCC(/C=C/c1c(Cl)cccc1Cl)=N\O,53%
11,O=C1OC(c2ccc(O)cc2)=C(c2ccccc2)C1c1ccccc1 (stereo not drawn),29%
12,c1cc[c]([Ge]([O]c2cccc3cccnc23)([c]2ccccc2)[c]2ccccc2)cc1,7%
13,CCCCCCCCCCCCCCCCCCOP(=O)([O-])OCC[N+](C)(C)C,99% (active)
14,Cc1noc(NS(=O)(=O)c2ccc(NCc3c4ccccc4nc4cc(Cl)ccc34)cc2)c1C,-3%
15,CCC(=NCCCCCCN=C(CC)c1cc(C)cc([N+](=O)[O-])c1O)c1cc(C)cc([N+](=O)[O-])c1O.[Fe],70% (active)
16,O=C(O)c1ccc([N+](=O)[O-])cc1.[Ag],99% (active)
17,O=C1C(=O)c2ccccc2C(O)=C1C(c1ccccc1)c1ccccc1,83% (active)
18,CC(=O)SC1C(=O)N(C)C(SC(C)=O)C(=O)N1C (stereo not drawn),-3%
19,COc1ccc2c(c1)CN([C@@H](C)[C@H]1CC[C@H]3[C@@H]4CC[C@H]5C[C@@H](O)CC[C@]5(C)[C@H]4CC[C@]13C)CO2,99% (active)

# Same assay, conditions: S. cerevisiae bub3 mutant strain, at 50.0 µM, hits give high values
row,Structure (SMILES),growth inhibition
1,c1ccc2nc3ccccc3nc2c1,33.1%
2,O=C(NCCCl)Nc1c2ccccc2nc2ccccc12,34.9%
3,CC1=C2CCC3C(CCC4(C)C(C(C)CCCC(C)C)CCC34)C2(C)CCC1=O (stereo not drawn),4.1%
4,Cc1cccc(Cl)c1NC(=O)/C=C/c1ccccc1,8.6%
5,O=C1/C(=C/c2ccc(Cl)cc2)CSC/C1=C\c1ccc(Cl)cc1,5.55%
6,CCOC(=O)c1c(N)sc2c1CCCCC2,50.4%
7,CC(C)NC(=O)O/N=C1\CCC2[C@@H]3CC=C4C[C@@H](OC(=O)NC(C)C)CC[C@]4(C)C3CC[C@]12C (stereo partly drawn),91.2% (active)
8,COc1ccc2c(c1)c(=O)c1c(NCCN(C)C)ccc3nnn2c31,11.6%
9,CCCC(=O)N(C(=O)CCC)C1=C(Cl)C(=O)c2ccccc2C1=O,87.4% (active)
10,CN(C)C1C=CCC(c2ccccc2)C1[N+](=O)[O-] (stereo not drawn),92.5% (active)
11,CC(=O)NC1C(=O)CC(c2ccccc2)N(C)C1c1ccccc1 (stereo not drawn),18%
12,CCCCC#CCCOC(=O)C#CCCCC,-21.3%
13,CC1C[C@]2(C)C(=S)Nc3ccccc3[C@@H]2Nc2ccccc21 (stereo partly drawn),42.3%
14,O=[N+]([O-])/C=C/c1c[nH]c2c1ccc1ccccc12,75.3% (active)
15,CCC[CH2][Sn]([S][Sn]([CH2]CCC)([c]1ccccc1)[c]1ccccc1)([c]1ccccc1)[c]1ccccc1,98.8% (active)
16,CCN(CC)CCCCNc1ccc(Cl)cc1,44.5%
17,C[n+]1c(/C=C\c2ccccc2)sc2ccccc21,76.9% (active)
18,Cc1nnc2nc3c(nn12)c1ccccc1n3C,-0.35%
19,CS(=O)c1cc(=O)c2ccccc2s1 (stereo not drawn),96.2% (active)
20,COC(=O)C1=C(C)NC(C)=C(C(=O)OC)C1c1ccc(NCc2ccccc2)c([N+](=O)[O-])c1,6.45%

row,Structure (SMILES),growth inhibition
1,C/C(=N/NC(=S)Nc1ccccc1Cl)c1ccccn1,56.2%
2,Nc1ccccc1Sc1ccc(C(F)(F)F)cc1[N+](=O)[O-],98.7% (active)
3,COc1ccc2nc(-c3ccc(Cl)cc3)[nH]c2c1,94.2% (active)
4,Cc1c(C)c(C)c(C(=O)c2ccccc2C(=O)NCCSC(C)(C)C)c(C)c1C,82.4% (active)
5,COC(=O)C(=O)C(C(=O)Nc1cccc(C)c1C)C1Sc2ccccc2NC1=O (stereo not drawn),81.7% (active)
6,Cc1nc2c(O)c3c(c(O)c2nc1C)C1C=CC3CC1,84.7% (active)
7,C[C@]12CCC(=O)C=C1CC[C@@H]1[C@@H]2[C@@H](O)C[C@@]2(C)[C@H]1CC[C@]2(O)C(=O)COC(=O)CCC1CCCC1,77.2% (active)
8,CC(=O)OCCc1ccc(CCc2ccccc2)cc1,67.7%
9,COc1cc2c(cc1OC)C(=O)C(C)(c1ccccc1)NC2 (stereo not drawn),97.3% (active)
10,CCCCCCC(/C=C/c1c(Cl)cccc1Cl)=N\O,92.8% (active)
11,O=C1OC(c2ccc(O)cc2)=C(c2ccccc2)C1c1ccccc1 (stereo not drawn),99.4% (active)
12,c1cc[c]([Ge]([O]c2cccc3cccnc23)([c]2ccccc2)[c]2ccccc2)cc1,72.2% (active)
13,CCCCCCCCCCCCCCCCCCOP(=O)([O-])OCC[N+](C)(C)C,90.3% (active)
14,Cc1noc(NS(=O)(=O)c2ccc(NCc3c4ccccc4nc4cc(Cl)ccc34)cc2)c1C,98.2% (active)
15,CCC(=NCCCCCCN=C(CC)c1cc(C)cc([N+](=O)[O-])c1O)c1cc(C)cc([N+](=O)[O-])c1O.[Fe],71.7% (active)
16,O=C(O)c1ccc([N+](=O)[O-])cc1.[Ag],99.2% (active)
17,O=C1C(=O)c2ccccc2C(O)=C1C(c1ccccc1)c1ccccc1,60.6%
18,CC(=O)SC1C(=O)N(C)C(SC(C)=O)C(=O)N1C (stereo not drawn),95.6% (active)
19,COc1ccc2c(c1)CN([C@@H](C)[C@H]1CC[C@H]3[C@@H]4CC[C@H]5C[C@@H](O)CC[C@]5(C)[C@H]4CC[C@]13C)CO2,98.7% (active)
